# From the supplement of paper PMC4723716
# ± gives the uncertainty stated by the source. In all, about 9,900 compounds were measured (“viability index relative to DMSO control”: median about 1, lowest 2% from about 0.85 on). This excerpt belongs to a sample that is enriched for the lowest values.
# System: Plasmodium falciparum NF54 stage V gametocytes
# Assay: viability index relative to DMSO control (fraction); higher = less gametocyte killing
# Conditions: 2.5 µM, incubation time: 72 h
# Method: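 Broad DOS informer set and blood-stage-active DOS compounds screened in duplicate at 2.5 µM against P. falciparum NF54 stage V gametocytes with the serum-free one-step SaLSSA (1536-well): 72 h at 37 °C under low oxygen, then saponin lysis and MitoTracker Red CMXRos staining, with high-content imaging. Viability index = viable-object count divided by the plate mean of DMSO wells (0 = killed, about 1 = inactive).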
# [1] = library set: Broad Institute DOS
# [2] = library set: Broad Institute Blood Stage
Structure (SMILES),viability index [1],viability index [2]
COc1ccc2c3c([C@@H](CO)N(CC4CC4)C[C@]33CN(C3)C(=O)c3ccc4OCOc4c3)n(C)c2c1,1.02 ± 0.016,–
C[C@H]1CN([C@@H](C)CO)S(=O)(=O)c2ccc(-c3ccncc3)cc2O[C@H]1CN(C)S(C)(=O)=O,1.023 ± 0.0035,–
COc1ccc(NC(=O)N(C)C[C@H]2Oc3c(NC(=O)CCCCCC(=O)Nc4ccccc4N)cccc3C(=O)N([C@H](C)CO)C[C@H]2C)cc1,0.62 ± 0.082,–
O=C(C[C@H]1CC[C@@H](NC(=O)C2CC2)[C@H](CO)O1)Nc1ccccc1,0.839 ± 0.19,–
O=C(C[C@H]1C[C@H]2c3cc(NS(=O)(=O)c4ccc(F)cc4)ccc3O[C@H]2[C@H](CO)O1)N1CCc2ccccc2C1,0.861 ± 0.059,–
COc1ccc(S(=O)(=O)Nc2ccc3c(c2)CC(=O)N([C@H](C)CO)C[C@@H](C)[C@@H](CN(C)C(=O)Nc2c(C)noc2C)O3)cc1,1.101 ± 0.0069,–
O=C(C1CCOCC1)N1[C@@H](CO)[C@@H](c2ccccc2)C12CN(Cc1cccc(Cl)c1)C2,1.103 ± 0.0018,–
O=C(C[C@@H]1CC[C@H]2NC[C@@H](O)COC[C@@H]2O1)NCc1ccc2c(c1)OCO2,1.07 ± 0.015,–
C[C@H](CO)N1C[C@H](C)[C@@H](CN(C)C(=O)Nc2ccc(C(F)(F)F)cc2)Oc2c(NC(=O)c3ccc(-c4nccs4)cc3)cccc2C1=O,0.953 ± 0.018,–
COc1ccccc1C#Cc1ccc([C@H]2[C@@H](CO)N(C(=O)C3CC3)[C@H]2C#N)cc1,–,0.849 ± 0.047
C[C@H](CO)N1C[C@H](C)[C@H](CN(C)C(=O)NC2CCCCC2)Oc2ncc(-c3cccc(F)c3)cc2C1=O,1.01 ± 0.084,–
COc1ccc(C#Cc2ccc([C@@H]3[C@@H](CO)N4CCCCN(C(=O)Nc5cccc(F)c5)C[C@H]34)cc2)cc1,–,0.654 ± 0.049
COc1ccc(CN2C[C@H](O)COC[C@@H]3O[C@H](CC(=O)N(C)C)CC[C@H]32)cc1,1.08 ± 0.1,–
COc1ccc2c3c([C@H](CO)N(C[C@]33CCN(CC3)C(=O)c3ccccc3)C(=O)c3ccccc3)n(C)c2c1,0.979 ± 0.13,–
CO[C@@H]1CN(C)C(=O)c2cc(NC(=O)Nc3cccc(Cl)c3)ccc2OC[C@H](C)N(C(=O)Nc2c(C)noc2C)C[C@H]1C,1.07 ± 0.019,–
COc1ccc(CNC(=O)C[C@H]2CC[C@H](NC(=O)CN(C)C)[C@@H](CO)O2)cc1,1.1 ± 0.008,–
C[C@@H]1CN([C@@H](C)CO)C(=O)CCCn2nncc2CO[C@H]1CN(C)S(=O)(=O)c1ccc(Oc2ccccc2)nc1,1 ± 0.074,–
C[C@H](CO)N1C[C@H](C)[C@H](CN(C)C(=O)NC2CCCCC2)Oc2ccc(N(C)C)cc2CC1=O,1.13 ± 0.1,–

Structure (SMILES),viability index [1],viability index [2]
COc1ccc2c3c([C@@H](CO)N(Cc4nccs4)C[C@]33CCN(CC3)C(=O)CN(C)C)n(C)c2c1,0.905 ± 0.039,–
COc1ccc2c3c([C@@H](CO)N(C[C@]33CCN(CC3)C(=O)c3ccc4OCOc4c3)C(=O)Nc3ccc(F)cc3)n(C)c2c1,0.967 ± 0.057,–
O=C(C[C@H]1CC[C@H]2[C@@H](COC[C@H](O)CN2Cc2nccs2)O1)N1CCC(Cc2ccccc2)CC1,1.03 ± 0.078,–
CCNC(=O)C[C@@H]1CC[C@H]2[C@@H](COC[C@H](O)CN2C(=O)c2ccccn2)O1,1.14 ± 0.062,–
O=C(C[C@H]1CC[C@@H]2[C@H](COC[C@H](O)CN2Cc2ccc3c(c2)OCO3)O1)N1CCCCC1,1.01 ± 0.072,–
Cc1noc(C)c1S(=O)(=O)N(C)C[C@@H]1OCCCC[C@@H](C)Oc2ccc(N(C)C)cc2C(=O)N([C@@H](C)CO)C[C@@H]1C,1.08 ± 0.068,–
CCCNC(=O)N1CC(=O)N2[C@H](CO)[C@@H](c3ccc(C#Cc4cccc(OC)c4)cc3)[C@H]2C1,0.936 ± 0.075,–
CC(=O)N1[C@H](CO)[C@@H](c2ccccc2)C12CN(S(=O)(=O)c1ccccc1)C2,1.11 ± 0.03,–
COc1ccc2c3c([nH]c2c1)[C@H](CO)N(C[C@]31CCN(Cc2ccncc2)CC1)C(=O)CC1CC1,0.934 ± 0.098,–
COc1ccc2c3c([nH]c2c1)[C@H](CO)N(C[C@]31CN(CC2CC2)C1)C(=O)CN(C)C,1.07 ± 0.032,–
C[C@@H]1CN([C@H](C)CO)C(=O)c2cccc(NC(=O)NC3CCCCC3)c2O[C@@H]1CN(C)Cc1ccc(C(F)(F)F)cc1,0.977 ± 0.071,–
O=C(NCC[C@@H]1CC[C@@H](NS(=O)(=O)Cc2ccccc2)[C@@H](CO)O1)C1CCCCC1,0.968 ± 0.15,–
COc1cccc(-c2ccc([C@@H]3[C@@H]4CN(S(=O)(=O)Cc5ccccc5)C[C@H]3N4)cc2)c1,0.808 ± 0.031,–
CO[C@@H]1CN(C)C(=O)c2cc(NC(=O)Nc3cc(F)ccc3F)ccc2OC[C@@H](C)NC[C@H]1C,1.105 ± 0.0072,–
COc1ccc2c3c([C@@H](CO)N(Cc4cc(OC)cc(OC)c4)C[C@]33CN(C3)C(=O)CN3CCOCC3)n(C)c2c1,0.879 ± 0.02,–
O=C(C1CC1)N1C[C@@H]2N[C@H](C1)[C@@H]2c1ccc(-c2ccccc2F)cc1,–,0.988 ± 0.046
C/C=C/c1ccc([C@@H]2[C@@H](CO)N3C(=O)CN(S(=O)(=O)c4ccccc4)C[C@@H]23)cc1,0.777 ± 0.16,–
